GPR151 ag: human GPR151 activation. Q8TDV0. PathHunter beta-arrestin GPR151 cells, luminescence. activation, % at 11.2 µM. actives 1% (n = 650,000). AID 1508602; in the data active = activation above about 4.9%;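 also: 0% = median of compound wells and 100% = cells with positive control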
FBW7 act: human FBW7 E3 ligase activation, primary screen; Q969H0; AlphaScreen FBW7–phospho-cyclin E peptide binding, activator screen; normalized activity (activation), % at 26.1 µM; actives 0.13% (n = 650,000); AID 1259310; in the data active = normalized activity above about 1.9%;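 also: purified mutant Fbw7 with reduced substrate affinity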
Target sequence (Q969H0 whole entry, looked up): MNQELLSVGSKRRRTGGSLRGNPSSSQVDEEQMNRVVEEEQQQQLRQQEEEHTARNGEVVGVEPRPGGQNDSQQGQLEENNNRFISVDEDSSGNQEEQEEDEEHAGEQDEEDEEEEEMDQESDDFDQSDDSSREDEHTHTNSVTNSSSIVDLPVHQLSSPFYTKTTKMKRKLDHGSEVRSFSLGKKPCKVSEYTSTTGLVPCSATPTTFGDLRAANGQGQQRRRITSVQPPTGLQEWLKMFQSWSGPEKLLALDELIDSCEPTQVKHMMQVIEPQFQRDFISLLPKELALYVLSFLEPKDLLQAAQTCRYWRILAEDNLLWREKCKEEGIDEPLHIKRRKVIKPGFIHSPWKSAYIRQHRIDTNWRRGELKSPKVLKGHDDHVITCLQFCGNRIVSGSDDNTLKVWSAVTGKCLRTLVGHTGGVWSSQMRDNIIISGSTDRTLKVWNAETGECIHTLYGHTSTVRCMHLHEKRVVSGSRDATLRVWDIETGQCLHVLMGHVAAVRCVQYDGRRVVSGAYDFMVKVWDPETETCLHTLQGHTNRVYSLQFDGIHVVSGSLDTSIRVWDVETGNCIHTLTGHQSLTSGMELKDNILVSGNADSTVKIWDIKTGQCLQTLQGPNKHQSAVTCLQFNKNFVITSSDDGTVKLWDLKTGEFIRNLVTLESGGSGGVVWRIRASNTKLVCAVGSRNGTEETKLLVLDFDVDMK
TEAD-YAP block: TEAD-YAP interaction inhibition | HEK-TIYL cells, TEAD-Gal4/YAP UAS-luciferase luminescence | inhibition, % at 9.12 µM | actives 1.4% (n = 640,000); in the data active = inhibition above about 32%;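 also: 0% = median of test compound wells and 100% = reference inhibitor wells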
MITF inh: inhibitors of human MITF | inhibition, % at 2.6 µM | AlphaScreen MITF homodimerization, bead proximity signal | O75030 | actives 0.91% (n = 650,000) | AID 1259374; in the data active = inhibition above about 50%;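 also: 0% = vehicle wells with protein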
* marks the source's active call; other numbers are inactive results. Hits are enriched below; roughly 3.4% of the tested compounds scored in any of these assays.

SMILES | GPR151 ag | FBW7 act | TEAD-YAP block | MITF inh
C(=N\Nc1nncc2ccccc12)/c1ccc2c(c1)OCCO2 | -7.6 | -0.2 | 97.6* | 1.5
NC(=S)c1cc2c(ccc3ccccc32)oc1=O | -0.3 | 0.2 | 1.0 | 19.9
Fc1ccccc1NC(=S)NCC1COc2ccccc2O1 (centres undefined) | 0.1 | 0.0 | -7.6 | 3.1
O=[N+]([O-])c1ccc(OCCCN2CCCCCC2)cc1 | 0.0 | 0.1 | 6.6 | 29.9
CC(=O)c1[nH]c2ccc([N+](=O)[O-])cc2c1CCN1C(=O)c2ccccc2C1=O | 0.2 | -0.1 | 7.6 | -3.7
S=c1[nH]c2cc(Cl)ccc2n1C1CCCCC1 | -1.1 | 3.1* | 2.0 | -7.7
O=C(CCCCC(=O)Nc1ccc(F)cc1F)Nc1ccc(F)cc1F | 1.5 | 0.0 | 6.4 | 5.2
Cc1ccc(NC(=O)C(=O)NCC2CCCN2S(=O)(=O)c2cccs2)cc1C (centres undefined) | 0.8 | 0.3 | -5.3 | -9.1
O=C1CCC(CCNCc2cccc(C(F)(F)F)c2)N1C1CCCC1 (centres undefined) | -1.4 | -0.1 | -8.0 | -12.7
Cc1ccc2nc(Nc3nc(C)c(C)c(=O)[nH]3)nc(C)c2c1 | 0.1 | -0.1 | -31.9 | 3.8
CC(=O)Nc1ccc(Nc2nc(-c3ccc(C(N)=O)cc3)nc3c2ncn3C(C)C)cc1 | -0.1 | 0.1 | 28.4 | 1.8
Cc1ccc(-c2cc(C(=O)OCC(=O)c3ccc(Br)cc3)c3cccc(C)c3n2)cc1 | 0.2 | 0.0 | 3.7 | 16.0
Cc1cc(C)nc(Nc2ccc(Oc3ccccc3)cc2)n1 | -1.7 | -0.2 | 45.6* | 6.8
c1ccc(-c2cc(N3CCN(c4ccccn4)CC3)nc(-c3ccccn3)n2)nc1 | 1.2 | -1.0 | 71.0* | 107.2*
Clc1ccc(OCc2cn3ccccc3n2)cc1 | -3.1 | 0.0 | -28.2 | -0.7
Cc1ccc(O)c(N=Nc2ncn[nH]2)c1 | 2.8 | -2.1 | 80.5* | 47.2
C=CCN1C(=O)/C(=C\c2cc(C)n(-c3ccccc3)c2C)C(C(=O)OC)=C1C | 0.5 | 0.1 | 8.3 | -19.9
O=c1c(-c2ccc(Cl)cc2)c(N2CCN(c3ccccc3)CC2)c1=O | 3.4 | 0.1 | 60.3* | 1.5
COc1cc(/C=N/NC(=O)c2c(C)nc3ccc(Cl)cn23)cc(OC)c1OC | -0.4 | 16.1* | -2.4 | -76.6
CC(C)n1cnc2c(NC3CCN(Cc4ccccc4)CC3)nc(N3CCCC3CO)nc21 (centres undefined) | -0.6 | 0.0 | 36.4* | 10.1
CCN1CCN(c2ccc(NC(=O)c3cc(Cl)cc(Cl)c3O)cc2)CC1 | -0.7 | 0.8 | 13.4 | 16.4
O=C(/C=C\c1ccco1)Nc1cc([N+](=O)[O-])ccc1F | 0.7 | 0.2 | 60.4* | 10.2
N#CCC(=O)N/N=C/c1ccc(N2CCOCC2)o1 | -0.5 | 0.5 | 0.1 | 54.1*
Cc1ccsc1C(C(=O)NCCc1ccccc1)N(C(=O)c1csnn1)C1CC1 (centres undefined) | -1.4 | 0.2 | 0.1 | 2.9
COc1ccc(N=C2SC(CC(=O)Nc3ccccc3)C(=O)N2CCN(C)C)cc1 (centres undefined) | -0.1 | 0.2 | 2.8 | 17.8
SMILES | GPR151 ag | FBW7 act | TEAD-YAP block | MITF inh
COC(=O)c1cc2c(=O)n3ccccc3nc2n(CCO)c1=N | -0.2 | 0.0 | 1.7 | 14.0
Cc1cc(C)n(C(=C(/C(Cl)=C(/Cl)Br)[N+](=O)[O-])n2nc(C)cc2C)n1 | -0.2 | 0.1 | 41.5* | 14.2
COc1cccc(-c2cc3ccc(OC(C)=O)cc3oc2=O)c1 | -10.6 | 0.7 | 58.0* | -8.3
COCCN(CCOC)C(=O)C(=O)c1c[nH]c2ccccc12 | 0.8 | -0.1 | 8.1 | 5.6
COc1cc(/C=C2/C(=N)N3OC(C)=CC3=NC2=O)ccc1OCc1ccc2c(c1)OCO2 | -6.5 | 0.0 | 48.2* | 12.5
CCOC(=O)c1cnc2c(C)cc(Cl)cc2c1Nc1ccc(C)cc1 | -1.7 | 0.0 | -0.4 | 11.1
COc1cccc(/C=N\Nc2ccccn2)c1O | -2.3 | -1.5 | -43.7 | 60.9*
COc1ccccc1N1CCN(c2c(-c3ccccc3)c(=O)c2=O)CC1 | -2.2 | -0.1 | 67.1* | -4.2
O=C(/C=C/c1ccccc1Cl)Nc1cccc(O)c1 | -1.6 | 0.0 | 38.4* | 11.0
CN(c1ccccc1)S(=O)(=O)c1ccccc1C#[N+][O-] | 0.5 | 0.1 | -1.3 | 4.6
O=C(Nc1cccc(C(F)(F)F)c1)NC1(C(F)(F)F)Oc2ccc(Cl)cc2O1 (centres undefined) | -0.5 | -0.2 | -23.1 | 9.3
NC(=O)c1ccccc1Nc1cc(Nc2ccc(-n3cnc(N4CCOCC4)n3)cc2)ncc1C(F)F | 0.6 | 0.0 | 41.7* | 12.2
CC[C@@]1([C@@H]2O[C@@H]([C@H]3O[C@@](O)(CO)[C@H](C)C[C@@H]3C)C[C@@H]2C)CC[C@H]([C@]2(C)CC[C@]3(C[C@H](O)[C@@H](C)[C@@H]([C@@H](C)[C@@H](OC)[C@H](C)C(=O)O)O3)O2)O1 | 0.1 | 0.5 | 78.7* | 16.4
O=C(O)CN1C(=O)SC(Nc2ccccc2)C1=O (centres undefined) | -2.8 | -0.2 | -6.5 | 0.1
COc1ccc(Nc2ccnc3c(-c4cccc(O)c4)cnn23)cn1 | -1.5 | -0.4 | 25.1 | 13.2
O=C(COc1ccccc1-c1ccccc1)N/N=C\c1ccc[nH]1 | 0.4 | -0.2 | 50.5* | 6.3
O=C(CCc1nnc(CCc2c[nH]c3ccccc23)o1)NCc1ccc2c(c1)OCO2 | 2.0 | 0.0 | 1.1 | -1.9
Cc1ccc(-c2nnc3ccc(SCC(=O)NC4CCCC4)nn23)cc1 | -0.5 | 0.2 | -0.3 | 9.5
COc1ccc(NC(=O)C(=O)NCC2CCCN2S(=O)(=O)c2cccs2)cc1 (centres undefined) | 1.4 | 0.1 | 45.1* | 1.4
Cc1ccc(CSc2ccc(C(=O)N3CCC(C)CC3)cc2[N+](=O)[O-])cc1 | -1.5 | -0.2 | 7.5 | 9.2
COc1ccc(-c2c(C)oc3cc(O)ccc3c2=O)cc1 | 1.4 | -0.2 | 1.0 | -4.3
O=C(Cc1ccc2c(c1)OCO2)Nc1cc(Nc2ccccc2-c2nn[nH]n2)c(C(F)(F)F)cn1 | -0.8 | 1.1 | 4.9 | 10.3
COc1ccc(-c2nc(Nc3ccc(NC(C)=O)cc3)c3ncn(C(C)C)c3n2)cn1 | 4.2 | -0.1 | 35.0* | 3.3
Cc1ccc(S(=O)(=O)Nc2ccc(F)cc2)cc1C(=O)O | 1.4 | 0.0 | 4.8 | 8.7
N#Cc1sc(NC(=O)c2ccc(Br)cc2)nc1Cl | -5.9 | 0.2 | 46.7* | 1.8
SMILES | GPR151 ag | FBW7 act | TEAD-YAP block | MITF inh
CC(C)n1cnc2c(NC3CC3)nc(Nc3nccc4ccccc34)nc21 | 2.2 | -0.1 | 13.6 | 5.7
COc1cc(CN2CCN(c3ccc([N+](=O)[O-])cc3)CC2)cc([N+](=O)[O-])c1O | 0.8 | -0.1 | -0.5 | 32.8
C=CCNC(=O)c1cc(-c2cccc(O)c2)on1 | -2.1 | -0.1 | 34.1* | 2.4
O=C(NCCc1ccccc1)c1ccc(OC2CCN(C(=O)C3=CCCC3)CC2)cc1 | 2.2 | -0.1 | 64.8* | -3.8
COc1ccc(C2=NN(C(=O)c3cc(OC)c(OC)c(OC)c3)C(c3ccccc3OC)C2)cc1OC (centres undefined) | 1.3 | 0.0 | 35.0* | -4.4
N#C/C(=C(/O)c1ccc(Oc2ccccc2)cc1)c1nc2ccccc2s1 | -1.2 | -0.3 | -7.5 | 4.4
CC(=O)Nc1cccc(Nc2nc(-c3ccccc3F)nc3ccccc23)c1 | -0.4 | 0.0 | 32.3* | -0.8
CCOC(=O)c1ccc(NC(=O)c2ccc(CS(=O)c3ccc(Cl)cc3)o2)cc1 (centres undefined) | -0.5 | -0.1 | 32.1* | -0.7
O=C1CC[C@@H](C(=O)N2CCC(Oc3ccc(C(=O)NCCc4ccccc4)cc3)CC2)N1 | 0.4 | -0.1 | 39.9* | 0.4
